Reference: the supplement of paper PMC11732987, “Enantioselective OTUD7B fragment discovery through chemoproteomics screening and high-throughput optimisation” (Communications Chemistry, 2025)

Assays:
Assay in all cases: log2 ratio of Biotin-Ahx-Ub-VS probe labelling (compound/DMSO); higher = less target engagement, active = hit call of the paper (q ≤ 0.05, log2 ratio ≤ -1)
Conditions in all cases: treatment time: 3 h
[1] = compound: CCC1N(CCc2sccc12)C(=O)CCl
Method in brief: (§1)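 Compound at 50 or 200 µM, or DMSO, was applied for 3 h in triplicate to HEK293T lysate (495 µg per sample, Tris/CHAPS/IGEPAL buffer with protease inhibitors), after which Biotin-Ahx-Ub-VS was added at 0.5 µM final for 1 h. The labelled DUBs were pulled down with NeutrAvidin, digested with LysC and trypsin, and run by diaPASEF LC-MS/MS. Ratios are averaged base-two logs of compound over DMSO from median-normalised label-free quantities by unpaired t-test, counting only proteins with at least 2 unique peptides.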

[2] = compound: CN1c2ccccc2C(CS1(=O)=O)NC(=O)CCl
Method in brief: as §1

[3] = compound: Cl.ClCC(=O)N1CCc2ncncc2C1
Method in brief: as §1

[4] = compound: Cl.Cn1ncc2C(CCCc12)NC(=O)CCl
Method in brief: as §1

[5] = compound: ClCC(=O)NC1CCOc2ccccc12
Method in brief: as §1

[6] = compound: ClCC(=O)NC1CCCc2ccccc12
Method in brief: (§2)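 Spectronaut label-free, global-median-normalised protein quantities underlie these values, which are average ratios of compound to vehicle from an unpaired t-test. They are reported as log2 and include only proteins identified by two or more unique peptides. Samples of HEK293T lysate (495 µg) were treated in triplicate with a compound concentration series or vehicle for 3 h, then labelled with Biotin-Ahx-Ub-VS at 0.5 µM final for 1 h before NeutrAvidin enrichment, LysC and trypsin digestion, and diaPASEF LC-MS/MS.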

[7] = compound: ClCC(=O)N[C@@H]1CCCc2ccccc12
Method in brief: as §2

[8] = compound: ClCC(=O)N[C@H]1CCCc2ccccc12
Method in brief: as §2

[9] = compound: CCC1N(CCc2cc(OC)c(Cl)cc12)C(=O)CCl
Method in brief: as §1

[10] = compound: CCCC1N(CCc2cc(OC)c(OC)cc12)C(=O)CCl
Method in brief: as §1

Measured: log2 ratio of Biotin-Ahx-Ub-VS probe labelling

PRPF8 (UniProt Q6P2Q9)
inactive: [1]; compound concentration: 50uM -0.0394 | [1]; compound concentration: 200uM -0.112 | [2]; compound concentration: 50uM -0.0921 | [2]; compound concentration: 200uM -0.054 | [3]; compound concentration: 50uM 0.0381 | [3]; compound concentration: 200uM -0.119 | [4]; compound concentration: 50uM 0.0788 | [4]; compound concentration: 200uM 0.0562 | [5]; compound concentration: 50uM 0.0594 | [5]; compound concentration: 200uM -0.157 | [6]; compound concentration: 0.78uM -0.034 | [6]; compound concentration: 1.56uM -0.0309 | [6]; compound concentration: 3.13uM -0.104 | [6]; compound concentration: 6.25uM -0.01 | [6]; compound concentration: 12.5uM -0.0322 | [6]; compound concentration: 25uM -0.101 | [6]; compound concentration: 50uM -0.0882 | [6]; compound concentration: 100uM -0.0511 | [6]; compound concentration: 200uM -0.0422 | [7]; compound concentration: 0.78uM -0.0504 | [7]; compound concentration: 1.56uM -0.022 | [7]; compound concentration: 3.13uM -0.0939 | [7]; compound concentration: 6.25uM -0.0748 | [7]; compound concentration: 12.5uM -0.0604 | [7]; compound concentration: 25uM -0.0428 | [7]; compound concentration: 50uM -0.086 | [7]; compound concentration: 100uM -0.0702 | [7]; compound concentration: 200uM -0.137 | [8]; compound concentration: 0.78uM -0.0339 | [8]; compound concentration: 1.56uM -0.0293 | [8]; compound concentration: 3.13uM -0.049 | [8]; compound concentration: 6.25uM 0.0146 | [8]; compound concentration: 12.5uM -0.0785 | [8]; compound concentration: 25uM -0.109 | [8]; compound concentration: 50uM -0.0661 | [8]; compound concentration: 100uM -0.111 | [8]; compound concentration: 200uM -0.149 | [9]; compound concentration: 50uM 0.0405 | [9]; compound concentration: 200uM 0.131 | [10]; compound concentration: 50uM -0.0761 | [10]; compound concentration: 200uM -0.182

USP10 (UniProt Q14694)
Sequence of UniProt Q14694 (Q14694 whole entry): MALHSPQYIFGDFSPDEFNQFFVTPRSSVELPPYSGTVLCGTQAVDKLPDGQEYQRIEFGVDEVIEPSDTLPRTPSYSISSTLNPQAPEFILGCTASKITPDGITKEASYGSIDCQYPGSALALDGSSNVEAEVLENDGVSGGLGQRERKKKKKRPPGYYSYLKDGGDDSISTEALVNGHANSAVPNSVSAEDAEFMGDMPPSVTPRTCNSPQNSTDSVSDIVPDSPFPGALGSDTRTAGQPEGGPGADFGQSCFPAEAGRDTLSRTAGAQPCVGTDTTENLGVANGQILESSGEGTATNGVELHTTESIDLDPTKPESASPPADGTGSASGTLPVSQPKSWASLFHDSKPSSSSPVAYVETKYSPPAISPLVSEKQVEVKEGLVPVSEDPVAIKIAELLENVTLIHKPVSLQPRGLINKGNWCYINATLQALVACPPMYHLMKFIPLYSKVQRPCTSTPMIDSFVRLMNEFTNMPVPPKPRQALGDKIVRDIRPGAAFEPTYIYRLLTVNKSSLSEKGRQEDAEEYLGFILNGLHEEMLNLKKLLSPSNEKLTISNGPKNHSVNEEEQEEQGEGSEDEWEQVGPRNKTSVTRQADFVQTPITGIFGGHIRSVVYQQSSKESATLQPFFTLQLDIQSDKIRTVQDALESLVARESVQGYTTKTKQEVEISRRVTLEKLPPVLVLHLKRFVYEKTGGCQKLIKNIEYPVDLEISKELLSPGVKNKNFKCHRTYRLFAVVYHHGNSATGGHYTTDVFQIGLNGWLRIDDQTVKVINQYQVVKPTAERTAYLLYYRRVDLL
inactive: [1]; compound concentration: 50uM -0.19 | [1]; compound concentration: 200uM -0.0252 | [2]; compound concentration: 50uM -0.181 | [2]; compound concentration: 200uM -0.0808 | [3]; compound concentration: 50uM -0.0803 | [3]; compound concentration: 200uM -0.275 | [4]; compound concentration: 50uM -0.122 | [4]; compound concentration: 200uM 0.147 | [5]; compound concentration: 50uM 0.0122 | [5]; compound concentration: 200uM 0.0383 | [6]; compound concentration: 0.78uM -0.0342 | [6]; compound concentration: 1.56uM -0.0587 | [6]; compound concentration: 3.13uM -0.0649 | [6]; compound concentration: 6.25uM -0.0649 | [6]; compound concentration: 12.5uM -0.132 | [6]; compound concentration: 25uM -0.0689 | [6]; compound concentration: 50uM -0.0491 | [6]; compound concentration: 100uM -0.183 | [6]; compound concentration: 200uM -0.0607 | [7]; compound concentration: 0.78uM -0.0933 | [7]; compound concentration: 1.56uM -0.139 | [7]; compound concentration: 3.13uM -0.0782 | [7]; compound concentration: 6.25uM -0.0824 | [7]; compound concentration: 12.5uM -0.0687 | [7]; compound concentration: 25uM -0.0178 | [7]; compound concentration: 50uM 0.00497 | [7]; compound concentration: 100uM -0.08 | [7]; compound concentration: 200uM -0.0678 | [8]; compound concentration: 0.78uM -0.0203 | [8]; compound concentration: 1.56uM -0.0495 | [8]; compound concentration: 3.13uM -0.0618 | [8]; compound concentration: 6.25uM -0.0539 | [8]; compound concentration: 12.5uM 0.0103 | [8]; compound concentration: 25uM -0.0249 | [8]; compound concentration: 50uM -0.0723 | [8]; compound concentration: 100uM 0.0262 | [8]; compound concentration: 200uM -0.109 | [9]; compound concentration: 50uM -0.0451 | [9]; compound concentration: 200uM -0.029 | [10]; compound concentration: 50uM -0.317 | [10]; compound concentration: 200uM -0.194
